Experimental findings from ChEMBL document CHEMBL5724796, “Tm Shift (DSF) assay results for EUbOPEN Chemogenomics Library” (2024) are described below.

Conditions in all cases: Compound concentration 20.0 uM
Experiment [1] deals with Tyrosine-protein kinase ABL1 (Homo sapiens) (UniProt P00519).
For experiment [2], the target named is Bromodomain-containing protein 4 (Homo sapiens) (UniProt O60885).
Experiment [3] deals with Cyclin-dependent kinase 2 (Homo sapiens) (UniProt P24941).
Experiment [4] deals with Casein kinase I isoform delta (Homo sapiens) (UniProt P48730).
Sequence of Casein kinase I isoform delta (Homo sapiens) (P48730 whole entry, looked up, canonical isoform): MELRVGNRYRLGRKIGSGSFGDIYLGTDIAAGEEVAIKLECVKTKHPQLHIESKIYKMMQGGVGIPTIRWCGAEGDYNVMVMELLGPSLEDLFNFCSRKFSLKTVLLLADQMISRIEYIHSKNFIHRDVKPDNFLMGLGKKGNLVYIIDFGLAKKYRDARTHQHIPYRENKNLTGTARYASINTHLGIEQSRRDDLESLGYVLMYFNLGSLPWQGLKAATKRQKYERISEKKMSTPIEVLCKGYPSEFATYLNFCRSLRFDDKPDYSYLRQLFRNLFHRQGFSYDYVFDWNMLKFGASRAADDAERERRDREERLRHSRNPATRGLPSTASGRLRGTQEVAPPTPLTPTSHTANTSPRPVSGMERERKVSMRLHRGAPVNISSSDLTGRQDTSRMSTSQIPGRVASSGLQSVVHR
Experiment [5] has as its target Glycogen synthase kinase-3 beta (Homo sapiens) (UniProt P49841).
Experiment [6] deals with Mitogen-activated protein kinase 1 (Homo sapiens) (UniProt P28482).
Sequence of Mitogen-activated protein kinase 1 (Homo sapiens) (P28482 whole entry): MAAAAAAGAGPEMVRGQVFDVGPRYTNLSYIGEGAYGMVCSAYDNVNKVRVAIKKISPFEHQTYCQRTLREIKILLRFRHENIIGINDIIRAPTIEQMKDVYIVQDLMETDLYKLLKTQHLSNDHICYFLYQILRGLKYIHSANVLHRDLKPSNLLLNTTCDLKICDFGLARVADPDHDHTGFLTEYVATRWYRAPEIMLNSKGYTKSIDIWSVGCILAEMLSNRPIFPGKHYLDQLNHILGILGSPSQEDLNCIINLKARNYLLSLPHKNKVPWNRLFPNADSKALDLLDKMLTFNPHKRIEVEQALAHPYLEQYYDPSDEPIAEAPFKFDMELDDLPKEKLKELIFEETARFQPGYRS
The target of experiment [7] is T1, Aurora kinase A (Homo sapiens) (UniProt O14965).
T1 sequence (whole entry): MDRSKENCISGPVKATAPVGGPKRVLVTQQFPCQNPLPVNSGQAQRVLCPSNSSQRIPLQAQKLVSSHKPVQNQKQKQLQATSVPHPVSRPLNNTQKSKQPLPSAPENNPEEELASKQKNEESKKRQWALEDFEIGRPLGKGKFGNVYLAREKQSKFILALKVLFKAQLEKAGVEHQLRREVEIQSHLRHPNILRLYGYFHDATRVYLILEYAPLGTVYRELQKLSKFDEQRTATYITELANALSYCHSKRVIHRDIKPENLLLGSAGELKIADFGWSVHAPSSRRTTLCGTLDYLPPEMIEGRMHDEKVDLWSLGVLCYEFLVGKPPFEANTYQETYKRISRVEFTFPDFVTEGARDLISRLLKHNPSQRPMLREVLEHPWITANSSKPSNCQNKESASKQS

The target of experiment [8] is T2, Transcription intermediary factor 1-alpha (Homo sapiens) (UniProt O15164).
T2 sequence (whole entry): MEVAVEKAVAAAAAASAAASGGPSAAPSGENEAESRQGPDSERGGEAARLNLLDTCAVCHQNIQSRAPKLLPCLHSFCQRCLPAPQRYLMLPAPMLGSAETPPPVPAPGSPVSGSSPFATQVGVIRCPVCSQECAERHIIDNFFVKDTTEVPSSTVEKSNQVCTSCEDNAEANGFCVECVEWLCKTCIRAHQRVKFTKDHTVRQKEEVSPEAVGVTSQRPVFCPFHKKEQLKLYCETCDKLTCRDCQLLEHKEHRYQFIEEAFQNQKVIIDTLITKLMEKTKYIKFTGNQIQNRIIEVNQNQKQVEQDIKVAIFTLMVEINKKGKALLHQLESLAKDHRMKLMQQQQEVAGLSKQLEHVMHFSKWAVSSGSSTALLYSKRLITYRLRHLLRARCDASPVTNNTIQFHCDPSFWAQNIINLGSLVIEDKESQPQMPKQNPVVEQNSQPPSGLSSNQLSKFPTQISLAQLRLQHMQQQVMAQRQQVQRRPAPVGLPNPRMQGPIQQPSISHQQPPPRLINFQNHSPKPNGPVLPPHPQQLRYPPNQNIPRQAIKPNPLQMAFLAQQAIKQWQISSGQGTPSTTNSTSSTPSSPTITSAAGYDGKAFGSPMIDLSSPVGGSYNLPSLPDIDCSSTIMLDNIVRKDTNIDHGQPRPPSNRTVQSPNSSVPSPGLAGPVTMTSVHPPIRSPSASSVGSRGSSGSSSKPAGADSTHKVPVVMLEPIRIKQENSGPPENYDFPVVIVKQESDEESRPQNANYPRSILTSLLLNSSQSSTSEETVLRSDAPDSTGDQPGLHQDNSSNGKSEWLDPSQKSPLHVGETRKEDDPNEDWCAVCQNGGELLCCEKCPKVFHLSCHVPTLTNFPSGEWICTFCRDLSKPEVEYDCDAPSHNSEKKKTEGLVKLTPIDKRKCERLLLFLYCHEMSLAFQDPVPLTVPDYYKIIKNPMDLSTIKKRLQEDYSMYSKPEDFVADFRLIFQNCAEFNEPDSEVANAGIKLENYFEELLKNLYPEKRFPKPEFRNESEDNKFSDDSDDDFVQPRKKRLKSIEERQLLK

Sequence of Tyrosine-protein kinase ABL1 (Homo sapiens) (P00519 whole entry): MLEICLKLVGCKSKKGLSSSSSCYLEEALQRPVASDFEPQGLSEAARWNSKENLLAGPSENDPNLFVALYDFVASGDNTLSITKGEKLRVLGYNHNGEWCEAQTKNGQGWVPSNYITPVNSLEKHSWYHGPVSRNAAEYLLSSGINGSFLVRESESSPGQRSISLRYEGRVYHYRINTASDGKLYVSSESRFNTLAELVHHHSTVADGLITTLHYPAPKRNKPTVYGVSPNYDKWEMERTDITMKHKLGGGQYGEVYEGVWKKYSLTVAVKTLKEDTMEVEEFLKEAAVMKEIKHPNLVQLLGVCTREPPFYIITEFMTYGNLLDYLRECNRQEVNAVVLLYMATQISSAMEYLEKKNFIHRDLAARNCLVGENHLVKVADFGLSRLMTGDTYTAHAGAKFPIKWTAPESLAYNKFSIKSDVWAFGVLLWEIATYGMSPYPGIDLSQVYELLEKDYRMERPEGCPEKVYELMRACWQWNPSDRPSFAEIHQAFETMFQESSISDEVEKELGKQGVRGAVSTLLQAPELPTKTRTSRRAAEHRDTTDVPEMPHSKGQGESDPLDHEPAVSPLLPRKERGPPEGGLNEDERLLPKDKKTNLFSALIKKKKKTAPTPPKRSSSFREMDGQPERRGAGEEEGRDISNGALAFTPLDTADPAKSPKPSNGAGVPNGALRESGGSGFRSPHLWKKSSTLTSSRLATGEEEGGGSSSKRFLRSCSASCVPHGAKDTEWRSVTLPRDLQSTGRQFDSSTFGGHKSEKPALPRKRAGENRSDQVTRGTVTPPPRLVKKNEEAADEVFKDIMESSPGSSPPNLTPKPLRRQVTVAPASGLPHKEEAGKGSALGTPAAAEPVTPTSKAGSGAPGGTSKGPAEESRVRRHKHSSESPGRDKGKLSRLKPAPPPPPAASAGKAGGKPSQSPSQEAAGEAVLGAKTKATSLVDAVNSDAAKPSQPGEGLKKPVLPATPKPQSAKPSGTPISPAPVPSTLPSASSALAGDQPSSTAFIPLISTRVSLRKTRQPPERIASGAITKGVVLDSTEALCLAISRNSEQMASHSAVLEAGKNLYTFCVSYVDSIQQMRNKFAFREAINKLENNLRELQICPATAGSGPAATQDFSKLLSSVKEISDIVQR
Sequence of Glycogen synthase kinase-3 beta (Homo sapiens) (P49841 whole entry, looked up): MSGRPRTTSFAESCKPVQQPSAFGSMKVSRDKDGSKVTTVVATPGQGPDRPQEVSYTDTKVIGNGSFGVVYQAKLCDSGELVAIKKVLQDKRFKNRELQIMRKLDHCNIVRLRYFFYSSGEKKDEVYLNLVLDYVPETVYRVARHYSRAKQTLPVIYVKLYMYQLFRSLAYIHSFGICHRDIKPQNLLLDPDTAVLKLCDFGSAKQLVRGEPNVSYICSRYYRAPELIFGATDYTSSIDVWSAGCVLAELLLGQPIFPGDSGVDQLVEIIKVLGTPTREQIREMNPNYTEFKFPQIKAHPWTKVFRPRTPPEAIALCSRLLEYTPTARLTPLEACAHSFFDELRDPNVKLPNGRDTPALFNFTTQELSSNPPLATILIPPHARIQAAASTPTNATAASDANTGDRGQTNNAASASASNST

Turning to `CCc1oc2ccccc2c1C(=O)c1cc(Br)c(O)c(Br)c1`, the ΔTm – broadly, the change in melting temperature against a reference sample – was 0.11 °C in experiment [1]; -6.7 °C in experiment [2]; -2.31 °C in experiment [3]; -9.78 °C in experiment [4]; 0 °C in experiment [5]; -2.33 °C in experiment [6]. Further, the ΔTm in experiment [7] was determined as 0.35 °C; in experiment [8], 0 °C.
For the molecule `Cc1ccc2[nH]c3c(c2c1)CCCC3C(N)=O` (stereo unspecified), the ΔTm in experiment [1] was 0.45 °C; in experiment [2], -2.26 °C; in experiment [3], 0.06 °C; in experiment [4] it was -0.29 °C; in experiment [5] it was -0.37 °C; in experiment [6] it was 0.52 °C. The ΔTm in experiment [7] is -2.14 °C; in experiment [8], -1.11 °C.
Regarding `CCCCCCCC(=O)N[C@H](CN1CCCC1)[C@H](O)c1ccc2c(c1)OCCO2`, the ΔTm was 0.07 °C in experiment [1]; -0.36 °C in experiment [2]; -0.06 °C in experiment [3]; -0.32 °C in experiment [4]; -0.11 °C in experiment [5]; 0.14 °C in experiment [6]. The ΔTm in experiment [7] was -1.58 °C; in experiment [8], -0.39 °C.
Regarding `O=C1c2ccccc2C(=O)c2oc(-c3cccnc3)nc21`, the ΔTm was 0.81 °C in experiment [1]; -2.99 °C in experiment [2]; 0.36 °C in experiment [3]; -0.59 °C in experiment [4]; 0.34 °C in experiment [5]; 0.32 °C in experiment [6]. In addition, the ΔTm in experiment [7] is -2.61 °C; in experiment [8] it was -0.87 °C.
Regarding `CCCOc1ccc(CCc2nc3cc(-c4c(C)noc4C)ccc3n2CCN2CCOCC2)cc1`, the ΔTm in experiment [1] was 0.14 °C; in experiment [2], 0.27 °C; in experiment [3] it was -1.68 °C; in experiment [4], 0.28 °C; in experiment [5] it was 1.16 °C; in experiment [6], 0.33 °C. Further, the shift in melting temperature (ΔTm) was -1.97 °C in experiment [7] and -1.29 °C in experiment [8].
Take `Cc1ccnc(NS(=O)(=O)c2ccc(NC(=O)Nc3ccc(S(=O)(=O)Nc4nccc(C)n4)cc3)cc2)n1`: the ΔTm is 0.29 °C in experiment [1]; -0.01 °C in experiment [2]; 0.44 °C in experiment [3]; -0.62 °C in experiment [4]; -1.11 °C in experiment [5]; 0.44 °C in experiment [6]. The ΔTm in experiment [7] was -1.78 °C; in experiment [8], 2.1 °C.
As for `CCC1CCCCN1C(=O)n1ncc(C(O)(c2ccccc2)c2ccccc2)n1` (stereo unspecified), the ΔTm in experiment [1] is -3.62 °C; in experiment [2] it was -3.03 °C; in experiment [3], -0.45 °C; in experiment [4] it was 0.07 °C; in experiment [5], -6.94 °C; in experiment [6] it was 0.16 °C. In addition, the ΔTm is -2.31 °C in experiment [7] and -1 °C in experiment [8].
For the molecule `CN(C)CCCCC(=O)Nc1ccc(NC(=S)NC(=O)c2ccc(C(C)(C)C)cc2)cc1`, the ΔTm in experiment [1] is 0.43 °C; in experiment [2] it was -4.74 °C; in experiment [3], 0.19 °C; in experiment [4], 0.69 °C; in experiment [5], 1.54 °C; in experiment [6] it was 0.13 °C. For the same molecule, the ΔTm was -2.09 °C in experiment [7] and -0.79 °C in experiment [8].
For the molecule `CCc1nc2c(C)cc(N3CCN(CC(=O)N4CC(O)C4)CC3)cn2c1N(C)c1nc(-c2ccc(F)cc2)c(C#N)s1`, the ΔTm was 0.01 °C in experiment [1]; 2.78 °C in experiment [2]; 0.06 °C in experiment [3]; 0.35 °C in experiment [4]; -0.27 °C in experiment [5]; 0.06 °C in experiment [6]. Besides, the ΔTm is -2.2 °C in experiment [7] and 0.03 °C in experiment [8].
For `Cc1ncccc1-c1cnc(NCc2c(F)ccc3c2CCO3)n2cnnc12`, the ΔTm in experiment [1] is 0.04 °C; in experiment [2], -1.73 °C; in experiment [3] it was 0.42 °C; in experiment [4], 0.15 °C; in experiment [5] it was -0.06 °C; in experiment [6] it was 0.37 °C. Besides, the ΔTm in experiment [7] is -0.39 °C; in experiment [8], -1.52 °C.
Regarding `Cc1nc(N)c2nnn(C[C@H]3CN(Cc4nccs4)CCO3)c2n1`, the ΔTm in experiment [1] is 0.44 °C; in experiment [2], -3.68 °C; in experiment [3] it was -0.07 °C; in experiment [4] it was -0.32 °C; in experiment [5], -0.34 °C; in experiment [6], 0.04 °C. For the same molecule, the figures for the thermal shift (ΔTm) in experiment [7] and in experiment [8] were -1.7 °C and 1.36 °C, respectively.
Consider `CCCCN(Cc1ccc(C(=O)NO)cc1)C(=O)Nc1ccccc1`, for which the ΔTm is 0.74 °C in experiment [1]; -1.81 °C in experiment [2]; 0.54 °C in experiment [3]; 0.26 °C in experiment [4]; -0.89 °C in experiment [5]; 0.25 °C in experiment [6]. Further, the values for the ΔTm in experiment [7] and in experiment [8] were -0.07 °C and -1.23 °C, respectively.
For the molecule `CCOc1ccc2nc(-c3cccc(OCC(=O)NC(C)C)c3)nc(Nc3ccc(-c4cn[nH]c4)cc3)c2c1`, the ΔTm in experiment [1] was 0.09 °C; in experiment [2], -0.68 °C; in experiment [3], 0.3 °C; in experiment [4], -1.4 °C; in experiment [5], -0.35 °C; in experiment [6] it was -2.16 °C. The ΔTm in experiment [7] and in experiment [8] was 0 °C each time.
`Nc1ccccc1NC(=O)CCCCCC(=O)Nc1ccccc1`: the ΔTm in experiment [1] was 0.27 °C; in experiment [2], -2.09 °C; in experiment [3] it was 0.5 °C; in experiment [4], 0.04 °C; in experiment [5], -0.05 °C; in experiment [6], 0.2 °C. Also, the ΔTm in experiment [7] is -0.94 °C; in experiment [8], -0.62 °C.
As for `O=c1[nH][nH]c(=O)c2cc(OCC3CCCCC3)ccc12`, the ΔTm in experiment [1] is 2.06 °C; in experiment [2], -1.15 °C; in experiment [3] it was 1.01 °C; in experiment [4], -0.01 °C; in experiment [5], 2.16 °C; in experiment [6] it was 0.61 °C. The ΔTm in experiment [7] was -0.19 °C; in experiment [8], 1.88 °C.
`Cc1cc(C)nc(SCC(=O)Nc2ncc(Cc3cccc4ccccc34)s2)n1`: the ΔTm was 1.25 °C in experiment [1]; -0.67 °C in experiment [2]; 0.38 °C in experiment [3]; 5.19 °C in experiment [4]; -0.21 °C in experiment [5]; -4.06 °C in experiment [6]. Besides, the ΔTm was -1.18 °C in experiment [7] and 5.54 °C in experiment [8].
In the case of `CCn1c(=O)c(C)cn(Cc2nnc(-c3ccc(F)c(O)c3F)s2)c1=O`, the ΔTm in experiment [1] is 0.41 °C; in experiment [2], -1.52 °C; in experiment [3] it was -0.07 °C; in experiment [4], 0.26 °C; in experiment [5], 0 °C; in experiment [6] it was -0.2 °C. The ΔTm in experiment [7] is -0.34 °C; in experiment [8], -0.63 °C.
For the molecule `CCS(=O)(=O)Cc1cnc(Oc2ccc(F)cc2F)c(-c2cc(C)c3c(=O)[nH]ccn23)c1`, the ΔTm in experiment [1] is 0.69 °C; in experiment [2], 14.7 °C; in experiment [3], 0.81 °C; in experiment [4] it was -0.35 °C; in experiment [5], 1.96 °C; in experiment [6], 0.23 °C. In addition, the ΔTm in experiment [7] was -0.65 °C; in experiment [8] it was 0.45 °C.
`CCC(NC(=O)C(CC(C)C)NC(=O)OCc1ccccc1)C(=O)C(=O)NCCCN1CCOCC1` (stereo unspecified): the ΔTm in experiment [1] was 0.13 °C; in experiment [2] it was -2.44 °C; in experiment [3] it was -0.24 °C; in experiment [4], 0.08 °C; in experiment [5], -1.31 °C; in experiment [6], -0.33 °C. For the same molecule, the ΔTm in experiment [7] is -0.93 °C; in experiment [8], -1.35 °C.
Regarding `COc1ccc(C2C(C#N)=C(N)OC3=C2C(=O)CC(c2cccc4ccccc24)C3)cc1` (stereo unspecified), the ΔTm in experiment [1] is 0.45 °C; in experiment [2] it was -2.45 °C; in experiment [3], -0.04 °C; in experiment [4], -0.36 °C; in experiment [5] it was -0.68 °C; in experiment [6] it was 0.85 °C. Moreover, the ΔTm in experiment [7] is -1.95 °C; in experiment [8], 1.45 °C.
With `COc1cc(O)cc(CN2CCc3c(cc(Cn4ccn(C)c4=N)cc3-c3ccc(F)cc3C)C2=O)c1`, the ΔTm in experiment [1] is 0.41 °C; in experiment [2], -3.72 °C; in experiment [3], -0.56 °C; in experiment [4], -0.83 °C; in experiment [5], -0.55 °C; in experiment [6], 0.04 °C. For the same molecule, the values for the ΔTm in experiment [7] and in experiment [8] were -2.93 °C and -1.53 °C, respectively.
Consider `CS(=O)(=O)c1ncn2c(NCc3c(F)ccc4c3CCO4)ncc(-c3ccc(C4CC4)nc3)c12`, for which the ΔTm is 0.63 °C in experiment [1]; -3.29 °C in experiment [2]; 0.06 °C in experiment [3]; -0.23 °C in experiment [4]; -0.29 °C in experiment [5]; 0.08 °C in experiment [6]. Also, the ΔTm is -2.48 °C in experiment [7] and -0.37 °C in experiment [8].
